The results in this text go back to ChEMBL document CHEMBL1961873, “Compounds: GSK PKIS; Assays: Nanosyn kinase panel” (2012).

In test [1] the target is Sphingosine kinase 1 (Homo sapiens) (UniProt Q9NYA1). Conditions: at 1 µM.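 Note: mean SPHK1 inhibition value reported from the GSK PKIS kinase panel screen.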
For test [2], the target named is T1, Sphingosine kinase 2 (Homo sapiens) (UniProt Q9NRA0).
T1 sequence (whole entry): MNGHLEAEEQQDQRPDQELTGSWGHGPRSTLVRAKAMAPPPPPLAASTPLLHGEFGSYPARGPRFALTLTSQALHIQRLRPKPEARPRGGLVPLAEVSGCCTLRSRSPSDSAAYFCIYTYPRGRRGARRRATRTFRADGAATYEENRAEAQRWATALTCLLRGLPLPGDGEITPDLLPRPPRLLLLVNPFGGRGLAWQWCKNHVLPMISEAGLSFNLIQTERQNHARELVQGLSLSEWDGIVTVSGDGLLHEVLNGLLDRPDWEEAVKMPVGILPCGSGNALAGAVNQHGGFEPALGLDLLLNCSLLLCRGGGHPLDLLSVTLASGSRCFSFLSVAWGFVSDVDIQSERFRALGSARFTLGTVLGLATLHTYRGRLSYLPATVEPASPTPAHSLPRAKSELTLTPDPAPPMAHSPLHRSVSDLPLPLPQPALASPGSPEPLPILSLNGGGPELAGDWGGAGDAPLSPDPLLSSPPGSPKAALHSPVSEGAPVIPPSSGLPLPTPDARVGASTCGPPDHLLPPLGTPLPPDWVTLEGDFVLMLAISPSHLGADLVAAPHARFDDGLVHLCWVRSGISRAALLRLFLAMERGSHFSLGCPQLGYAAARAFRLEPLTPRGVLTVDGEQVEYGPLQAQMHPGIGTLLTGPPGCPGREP
To be noted: at 0.1 µM.

The target in test [3] is T1, Sphingosine kinase 2 (Homo sapiens). Conditions: at 1 µM.
Test [4] addresses Casein kinase II subunit alpha (Homo sapiens) (UniProt P68400). To be noted: at 0.1 µM.
Test [5] shares this target. Conditions: at 1 µM.
In test [6] the target is T2, Inhibitor of nuclear factor kappa-B kinase subunit alpha (Homo sapiens) (UniProt O15111).
T2 sequence (whole entry): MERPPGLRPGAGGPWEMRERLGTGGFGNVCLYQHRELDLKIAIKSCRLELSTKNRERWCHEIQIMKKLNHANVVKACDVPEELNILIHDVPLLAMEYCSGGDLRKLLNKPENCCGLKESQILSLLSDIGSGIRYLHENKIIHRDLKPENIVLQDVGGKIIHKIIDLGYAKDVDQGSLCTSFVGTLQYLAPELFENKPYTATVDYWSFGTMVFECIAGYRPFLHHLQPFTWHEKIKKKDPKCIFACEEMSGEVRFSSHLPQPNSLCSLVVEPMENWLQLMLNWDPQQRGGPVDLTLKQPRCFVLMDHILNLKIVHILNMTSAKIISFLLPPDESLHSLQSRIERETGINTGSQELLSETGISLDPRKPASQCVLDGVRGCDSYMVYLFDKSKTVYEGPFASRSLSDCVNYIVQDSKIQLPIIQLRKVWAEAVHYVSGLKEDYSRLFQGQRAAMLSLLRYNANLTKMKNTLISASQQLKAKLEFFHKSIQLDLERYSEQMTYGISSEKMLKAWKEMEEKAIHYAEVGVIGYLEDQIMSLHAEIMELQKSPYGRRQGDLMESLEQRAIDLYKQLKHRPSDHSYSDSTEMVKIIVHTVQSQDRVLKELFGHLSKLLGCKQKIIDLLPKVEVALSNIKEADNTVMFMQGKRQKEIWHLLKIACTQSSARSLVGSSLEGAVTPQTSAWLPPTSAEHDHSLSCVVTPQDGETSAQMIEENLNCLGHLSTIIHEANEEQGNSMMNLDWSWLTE
Conditions: at 0.1 µM.

The target of test [7] is T2, Inhibitor of nuclear factor kappa-B kinase subunit alpha (Homo sapiens). To be noted: at 1 µM.
In test [8] the target is T3, Inhibitor of nuclear factor kappa-B kinase subunit beta (Homo sapiens) (UniProt O14920).
T3 sequence (whole entry): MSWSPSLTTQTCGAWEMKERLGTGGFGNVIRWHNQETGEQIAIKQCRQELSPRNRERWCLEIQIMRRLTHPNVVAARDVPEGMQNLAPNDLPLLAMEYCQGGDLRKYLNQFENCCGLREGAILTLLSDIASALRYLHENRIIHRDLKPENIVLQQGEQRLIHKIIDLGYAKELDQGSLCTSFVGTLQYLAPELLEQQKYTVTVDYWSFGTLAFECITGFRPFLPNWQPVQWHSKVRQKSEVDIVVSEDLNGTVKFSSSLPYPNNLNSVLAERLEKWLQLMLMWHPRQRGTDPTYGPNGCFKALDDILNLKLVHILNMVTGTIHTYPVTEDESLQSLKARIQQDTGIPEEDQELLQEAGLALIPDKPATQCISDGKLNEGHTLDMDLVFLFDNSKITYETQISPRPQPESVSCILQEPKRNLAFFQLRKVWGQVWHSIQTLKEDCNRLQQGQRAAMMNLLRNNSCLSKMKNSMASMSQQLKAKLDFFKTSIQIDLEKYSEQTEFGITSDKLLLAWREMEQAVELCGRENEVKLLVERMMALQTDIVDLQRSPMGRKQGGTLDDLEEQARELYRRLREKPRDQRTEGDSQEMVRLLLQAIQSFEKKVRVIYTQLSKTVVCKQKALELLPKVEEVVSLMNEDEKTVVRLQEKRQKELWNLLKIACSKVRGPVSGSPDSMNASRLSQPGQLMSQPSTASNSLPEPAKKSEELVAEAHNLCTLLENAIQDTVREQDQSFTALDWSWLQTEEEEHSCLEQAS
To be noted: at 0.1 µM.

Test [9] deals with T3, Inhibitor of nuclear factor kappa-B kinase subunit beta (Homo sapiens). Conditions: at 1 µM.
Test [10] has as its target T4, Inhibitor of nuclear factor kappa-B kinase subunit epsilon (Homo sapiens) (UniProt Q14164).
T4 sequence (whole entry): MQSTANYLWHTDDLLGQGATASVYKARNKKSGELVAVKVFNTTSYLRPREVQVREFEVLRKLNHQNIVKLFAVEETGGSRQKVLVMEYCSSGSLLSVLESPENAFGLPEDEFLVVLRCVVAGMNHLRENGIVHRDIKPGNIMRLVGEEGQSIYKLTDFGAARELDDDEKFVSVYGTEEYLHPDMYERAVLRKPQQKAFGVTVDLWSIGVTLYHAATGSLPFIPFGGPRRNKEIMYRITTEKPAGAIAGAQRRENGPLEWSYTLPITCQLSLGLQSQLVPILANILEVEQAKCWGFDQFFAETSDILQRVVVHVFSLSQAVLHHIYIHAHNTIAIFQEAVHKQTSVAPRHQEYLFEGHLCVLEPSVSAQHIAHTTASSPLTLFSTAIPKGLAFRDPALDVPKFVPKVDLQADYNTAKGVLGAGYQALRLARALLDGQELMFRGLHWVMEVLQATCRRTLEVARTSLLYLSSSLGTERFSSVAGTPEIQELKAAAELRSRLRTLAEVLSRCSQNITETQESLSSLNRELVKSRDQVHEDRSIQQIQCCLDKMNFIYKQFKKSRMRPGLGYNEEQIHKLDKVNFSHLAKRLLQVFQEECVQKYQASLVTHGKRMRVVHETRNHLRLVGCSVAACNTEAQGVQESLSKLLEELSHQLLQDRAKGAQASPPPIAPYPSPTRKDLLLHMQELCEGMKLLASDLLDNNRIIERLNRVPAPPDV
Conditions: at 0.1 µM.

Test [11] concerns the target T4, Inhibitor of nuclear factor kappa-B kinase subunit epsilon (Homo sapiens). Conditions: at 1 µM.
Test [12] has as its target T5, Serine/threonine-protein kinase Nek1 (Homo sapiens) (UniProt Q96PY6).
T5 sequence (whole entry): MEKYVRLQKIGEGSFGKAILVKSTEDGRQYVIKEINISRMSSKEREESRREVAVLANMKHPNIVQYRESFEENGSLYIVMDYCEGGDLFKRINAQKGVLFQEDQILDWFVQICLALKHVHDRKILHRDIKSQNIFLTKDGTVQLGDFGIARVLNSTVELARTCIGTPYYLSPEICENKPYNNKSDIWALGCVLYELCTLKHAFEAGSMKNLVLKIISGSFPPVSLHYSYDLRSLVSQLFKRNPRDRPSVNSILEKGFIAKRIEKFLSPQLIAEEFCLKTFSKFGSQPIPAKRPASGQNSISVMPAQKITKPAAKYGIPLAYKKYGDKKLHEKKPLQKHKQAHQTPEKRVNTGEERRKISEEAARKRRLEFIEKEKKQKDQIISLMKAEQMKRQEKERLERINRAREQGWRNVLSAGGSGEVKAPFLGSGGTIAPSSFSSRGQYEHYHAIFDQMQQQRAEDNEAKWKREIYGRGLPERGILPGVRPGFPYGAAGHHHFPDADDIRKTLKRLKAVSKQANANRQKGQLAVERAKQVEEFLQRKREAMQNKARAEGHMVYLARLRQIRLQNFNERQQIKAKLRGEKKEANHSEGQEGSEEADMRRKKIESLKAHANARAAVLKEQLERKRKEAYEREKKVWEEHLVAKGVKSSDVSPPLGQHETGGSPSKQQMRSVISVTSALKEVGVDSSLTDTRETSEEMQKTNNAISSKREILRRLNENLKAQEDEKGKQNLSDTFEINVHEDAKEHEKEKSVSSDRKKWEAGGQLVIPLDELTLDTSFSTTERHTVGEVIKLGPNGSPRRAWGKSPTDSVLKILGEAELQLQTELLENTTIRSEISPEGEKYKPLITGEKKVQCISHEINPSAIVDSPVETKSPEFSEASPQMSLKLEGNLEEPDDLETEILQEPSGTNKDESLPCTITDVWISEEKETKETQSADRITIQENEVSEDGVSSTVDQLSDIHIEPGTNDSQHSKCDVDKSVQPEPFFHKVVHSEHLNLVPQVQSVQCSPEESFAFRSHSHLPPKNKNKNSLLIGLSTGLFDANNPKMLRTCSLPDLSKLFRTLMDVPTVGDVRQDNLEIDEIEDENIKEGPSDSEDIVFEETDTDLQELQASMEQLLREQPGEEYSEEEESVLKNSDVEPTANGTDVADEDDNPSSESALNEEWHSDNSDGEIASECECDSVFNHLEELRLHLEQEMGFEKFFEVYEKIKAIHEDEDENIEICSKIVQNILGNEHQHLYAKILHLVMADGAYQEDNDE
To be noted: at 0.1 µM.

In test [13] the target is T5, Serine/threonine-protein kinase Nek1 (Homo sapiens). Conditions: at 1 µM.
The target in test [14] is T6, Serine/threonine-protein kinase Nek2 (Homo sapiens) (UniProt P51955).
T6 sequence (whole entry): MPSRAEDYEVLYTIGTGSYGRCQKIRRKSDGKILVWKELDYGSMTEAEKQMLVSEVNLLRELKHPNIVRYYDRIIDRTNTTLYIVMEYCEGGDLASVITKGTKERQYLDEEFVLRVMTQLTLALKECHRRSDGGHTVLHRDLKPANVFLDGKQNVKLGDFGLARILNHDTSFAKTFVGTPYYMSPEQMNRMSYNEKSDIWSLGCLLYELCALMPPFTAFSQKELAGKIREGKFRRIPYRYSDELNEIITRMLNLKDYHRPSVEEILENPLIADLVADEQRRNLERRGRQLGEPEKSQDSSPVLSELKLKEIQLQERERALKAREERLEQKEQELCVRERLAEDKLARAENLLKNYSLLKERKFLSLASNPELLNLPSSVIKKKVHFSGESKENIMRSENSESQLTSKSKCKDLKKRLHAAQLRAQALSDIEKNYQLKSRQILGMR
To be noted: at 0.1 µM.

The target of test [15] is T6, Serine/threonine-protein kinase Nek2 (Homo sapiens). Conditions: at 1 µM.
For test [16], the target named is Serine/threonine-protein kinase Nek6 (Homo sapiens) (UniProt Q9HC98). To be noted: at 0.1 µM.
Sequence of Serine/threonine-protein kinase Nek6 (Homo sapiens) (Q9HC98 whole entry): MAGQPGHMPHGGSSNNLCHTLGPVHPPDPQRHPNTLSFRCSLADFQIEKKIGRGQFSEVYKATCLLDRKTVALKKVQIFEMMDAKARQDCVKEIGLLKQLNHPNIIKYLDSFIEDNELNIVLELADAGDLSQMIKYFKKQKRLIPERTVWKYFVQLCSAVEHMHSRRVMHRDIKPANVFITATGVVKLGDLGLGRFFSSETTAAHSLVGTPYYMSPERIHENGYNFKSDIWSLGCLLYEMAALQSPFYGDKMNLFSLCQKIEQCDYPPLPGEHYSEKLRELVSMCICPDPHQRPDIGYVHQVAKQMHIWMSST
Test [17] has the same target. To be noted: at 1 µM.
For test [18], the target named is Serine/threonine-protein kinase Nek7 (Homo sapiens) (UniProt Q8TDX7). To be noted: at 0.1 µM.
Sequence of Serine/threonine-protein kinase Nek7 (Homo sapiens) (Q8TDX7 whole entry, looked up): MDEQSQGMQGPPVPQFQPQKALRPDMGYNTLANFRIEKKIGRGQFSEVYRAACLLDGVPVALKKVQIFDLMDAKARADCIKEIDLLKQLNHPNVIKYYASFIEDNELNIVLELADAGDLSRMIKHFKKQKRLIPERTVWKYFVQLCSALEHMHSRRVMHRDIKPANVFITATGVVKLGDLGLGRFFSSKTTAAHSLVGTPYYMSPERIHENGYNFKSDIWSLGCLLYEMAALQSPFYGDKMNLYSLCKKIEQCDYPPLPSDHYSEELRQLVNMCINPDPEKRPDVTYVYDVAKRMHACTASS
Test [19] has the same target. To be noted: at 1 µM.
In test [20] the target is T7, Serine/threonine-protein kinase Nek9 (Homo sapiens) (UniProt Q8TD19).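 Note: reported value is the mean percent inhibition of NEK9.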
T7 sequence (whole entry): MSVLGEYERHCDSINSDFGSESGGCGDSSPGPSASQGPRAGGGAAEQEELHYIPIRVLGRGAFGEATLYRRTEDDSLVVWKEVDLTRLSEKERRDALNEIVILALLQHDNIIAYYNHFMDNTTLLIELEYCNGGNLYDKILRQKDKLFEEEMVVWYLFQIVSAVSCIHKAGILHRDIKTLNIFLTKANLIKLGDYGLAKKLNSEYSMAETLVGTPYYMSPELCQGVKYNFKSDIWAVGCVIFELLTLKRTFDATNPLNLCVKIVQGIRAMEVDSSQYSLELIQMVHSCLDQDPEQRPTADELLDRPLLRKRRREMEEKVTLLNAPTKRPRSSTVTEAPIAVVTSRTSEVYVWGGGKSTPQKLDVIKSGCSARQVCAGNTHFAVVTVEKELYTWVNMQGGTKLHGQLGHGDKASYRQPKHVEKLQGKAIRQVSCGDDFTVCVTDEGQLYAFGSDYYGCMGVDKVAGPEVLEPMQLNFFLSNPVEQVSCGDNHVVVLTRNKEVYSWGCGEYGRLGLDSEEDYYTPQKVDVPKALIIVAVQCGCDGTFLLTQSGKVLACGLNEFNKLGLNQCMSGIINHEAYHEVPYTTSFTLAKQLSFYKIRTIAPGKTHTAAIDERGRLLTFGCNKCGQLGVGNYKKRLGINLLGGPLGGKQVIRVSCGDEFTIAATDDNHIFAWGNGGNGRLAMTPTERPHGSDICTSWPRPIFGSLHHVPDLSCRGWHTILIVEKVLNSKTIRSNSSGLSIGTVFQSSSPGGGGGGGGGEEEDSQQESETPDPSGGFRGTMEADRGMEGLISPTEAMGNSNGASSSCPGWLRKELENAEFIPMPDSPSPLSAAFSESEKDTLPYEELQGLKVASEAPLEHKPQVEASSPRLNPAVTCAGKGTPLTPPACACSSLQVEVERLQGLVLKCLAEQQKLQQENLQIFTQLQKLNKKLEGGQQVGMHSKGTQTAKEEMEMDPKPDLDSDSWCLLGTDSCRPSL
Conditions: at 0.1 µM.

Sequence of Casein kinase II subunit alpha (Homo sapiens) (P68400 whole entry, looked up): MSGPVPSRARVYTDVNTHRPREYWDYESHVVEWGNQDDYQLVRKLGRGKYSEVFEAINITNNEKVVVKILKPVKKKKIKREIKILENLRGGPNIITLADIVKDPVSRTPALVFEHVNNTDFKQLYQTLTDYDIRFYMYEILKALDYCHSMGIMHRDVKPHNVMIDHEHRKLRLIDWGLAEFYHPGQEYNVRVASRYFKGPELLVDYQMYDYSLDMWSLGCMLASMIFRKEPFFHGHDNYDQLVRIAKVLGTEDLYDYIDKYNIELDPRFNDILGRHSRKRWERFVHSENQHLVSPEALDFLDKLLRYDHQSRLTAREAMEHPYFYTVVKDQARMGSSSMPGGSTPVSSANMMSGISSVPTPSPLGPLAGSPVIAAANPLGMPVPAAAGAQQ
Sequence of Sphingosine kinase 1 (Homo sapiens) (Q9NYA1 whole entry): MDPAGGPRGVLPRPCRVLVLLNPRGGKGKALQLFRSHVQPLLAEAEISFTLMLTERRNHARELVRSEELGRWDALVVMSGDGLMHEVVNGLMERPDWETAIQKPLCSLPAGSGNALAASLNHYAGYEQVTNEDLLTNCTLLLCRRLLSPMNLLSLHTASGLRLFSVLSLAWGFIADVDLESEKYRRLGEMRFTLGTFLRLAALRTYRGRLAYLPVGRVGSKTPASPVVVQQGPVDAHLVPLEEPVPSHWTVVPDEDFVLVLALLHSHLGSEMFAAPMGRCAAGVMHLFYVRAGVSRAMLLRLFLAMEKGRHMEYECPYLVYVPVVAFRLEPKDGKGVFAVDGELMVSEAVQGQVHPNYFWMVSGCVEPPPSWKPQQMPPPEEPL

As to `Fc1ccc(-c2nn3ncccc3c2-c2ccnc(Nc3ccc4c(c3)OCCO4)n2)cc1`, the inhibition came to 0.16% in test [1]; 0% in [2]; 0.35% in [3]; 2.03% in test [4]; 0.07% in [5]; 9.88% in test [6]. Besides, the inhibition in [7] was determined as 7.87%; in test [8], 5.46%; in test [9] it was 4.62%; in test [10], 5.66%; in test [11], 7.06%; in test [12], 2.45%. Moreover, the inhibition in [13] is 1.02%; in [14] it was 5.03%; in test [15] it was 4.48%; in test [16], 0.64%; in test [17], 3.68%; in test [18], 6.98%. Further, the figures for the inhibition in test [19] and in test [20] were 4.83% and 6.56%, respectively.
